High-throughput results (PubChem)
ELG1 genotox – inducers of genotoxicity in HEK293T ELG1-luciferase cells | HEK293T ELG1-luciferase reporter, luminescence, 16 h | Potency, µM (doses to about 46 µM), hits mostly activators | 330,000 compounds, 1.3% hits; note: nearly all actives have a fitted effect of over 60% in size
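Luminescence read-out: rising ELG1-luciferase signal, reflecting elevated ELG1 protein under genetic stress, flags genotoxic compounds. Cells were treated for 16 hr at 37 °C before ONE-Glo detection.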
ELG1 repair inh – ELG1-dependent DNA repair inhibition. HEK293T ELG1-luciferase reporter, luminescence, 16 h; DNA damage induced by 5-fluorouridine. Potency, µM (highest dose often 46.1 µM), usual class: inhibitors. 330,000 compounds, 2.3% hits; note: nearly all actives have a fitted effect of over 55% in size
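Quantitative HTS, concentration-response format. 2,000 cells/well co-treated with 5-fluorouridine and compound, 16 hr in 5% CO2 at 37 °C; ONE-Glo luminescence read after 30 min.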
Rab9 prom act – activates the Rab9 promoter; 320,000 compounds, 2.8% hits; Potency, µM (doses to about 9.22 µM), actives largely listed as activators; Huh7 Rab9 promoter-luciferase reporter, luminescence, 24 h; note: nearly all actives have a fitted effect of over 60% in size
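Rab9 promoter-driven luciferase in stably transfected Huh7 cells; 1500 cells/well rested 2 h, exposed to compound in DMSO for 24 h at 37 °C, 5% CO2. Luminescence read 10 min after adding luciferase reagent at ambient temperature.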
NPC1 prom act – activates the NPC1 promoter | Huh7 NPC1 promoter luciferase reporter, 24 h | AID 485313 | Potency, µM (doses to about 9.22 µM), hits mostly activators | 320,000 compounds, 2.4% hits; note: nearly all actives have a fitted effect of over 60% in size
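Luciferase expression driven by the NPC1 promoter was measured in stably transfected Huh7 cells after a 24 h compound incubation, using a luciferase reagent and a luminescence read.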
FLuc counter – firefly luciferase modulation, counter-screen for miR-21 project; AID 588342; 360,000 compounds, 6.9% hits; Potency, µM (titrated, usually from 57.5 µM), most hits filed as inhibitors; purified FLuc, Km substrates, luminescence inhibition; P08659; note: nearly all actives have a fitted effect of over 55% in size
Target sequence (P08659 whole entry, looked up): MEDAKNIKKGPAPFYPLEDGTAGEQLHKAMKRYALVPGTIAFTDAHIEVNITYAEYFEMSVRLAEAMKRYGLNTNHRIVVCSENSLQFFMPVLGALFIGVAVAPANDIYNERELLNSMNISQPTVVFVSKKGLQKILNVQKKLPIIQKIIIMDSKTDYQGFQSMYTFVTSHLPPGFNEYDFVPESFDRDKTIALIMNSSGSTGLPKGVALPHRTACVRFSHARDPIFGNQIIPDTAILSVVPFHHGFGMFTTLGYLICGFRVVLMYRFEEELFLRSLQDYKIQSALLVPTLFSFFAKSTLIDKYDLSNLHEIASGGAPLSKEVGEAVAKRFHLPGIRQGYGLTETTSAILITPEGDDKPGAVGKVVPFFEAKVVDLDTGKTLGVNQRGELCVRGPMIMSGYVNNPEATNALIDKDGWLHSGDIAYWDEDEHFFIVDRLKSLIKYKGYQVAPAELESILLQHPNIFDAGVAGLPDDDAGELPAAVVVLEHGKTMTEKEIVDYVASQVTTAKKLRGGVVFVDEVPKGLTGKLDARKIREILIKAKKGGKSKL
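Biochemical qHTS of compounds, final roughly 60 µM downward over six points, against 10 nM purified firefly luciferase using Km concentrations of substrates (10 uM D-luciferin, 10 uM ATP) in Tris acetate pH 7.5 buffer; luminescence output.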
SMN2 splice enh – enhancers of SMN2 splice variant expression. HEK293 SMN2-luciferase splicing reporter, luminescence, 30-36 h. 210,000 compounds, 2.8% hits. AID 1458. Potency, µM (doses to about 46.1 µM), usual class: activators; note: nearly all actives have a fitted effect of over 55% in size
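HEK293 cells carry an SMN2 minigene-luciferase reporter in which exon 7 inclusion puts luciferase in frame. Cells were seeded at 2000 cells/well, attached for 10-12 hours, then exposed to compounds for 30-36 hours at 37C before ONE-Glo luminescence.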
Of the large screens only hits and unclear results are named; the others gave an inactive call. This is a sample that favours compounds with a hit; in the whole collection about 9.3% have one here. Calls come from the whole dose curve; as a rule, active = well fitted curve in the direction sought with a large enough effect; inconclusive = small, poorly fitted or top-dose-only effect, or another doubt; inactive = no such curve, though single readings can be large; an effect the other way counts as inactive or inconclusive.

CCN(c1ccc(NC(=O)c2ccc(N3CCCC3=O)cc2)cc1)C(C)C	ELG1 genotox 6.51µM, ELG1 repair inh inconclusive, FLuc counter inconclusive (no result: SMN2 splice enh)
O=C(/C=C/c1ccccc1)N1CCC(Cc2ccccc2)CC1	FLuc counter 15µM (no result: SMN2 splice enh)
Cc1cc(C(=O)CSc2n[nH]c(N)n2)c(C)n1-c1ccccc1	ELG1 genotox 4.5µM, ELG1 repair inh inconclusive, Rab9 prom act inconclusive, NPC1 prom act 2.5µM, FLuc counter 6µM, SMN2 splice enh 11µM
O=C(Nc1cccc(Cl)c1)Nc1sccc1-c1nc2ccccc2s1	FLuc counter 13µM (no result: SMN2 splice enh)
CCOc1ccccc1CNc1nc2nc3c(c(=O)n2[nH]1)CCC3	none
Cc1ccc(OCC(=O)Nc2ccc(Cl)cc2)c([N+](=O)[O-])n1	ELG1 genotox inconclusive, ELG1 repair inh inconclusive, Rab9 prom act inconclusive, NPC1 prom act 2.82µM (no result: FLuc counter, SMN2 splice enh)
CC(C)(C)c1cc(NC(=O)c2ccco2)no1	ELG1 genotox 1.3µM, ELG1 repair inh inconclusive, Rab9 prom act 0.63µM, NPC1 prom act 1.8µM, FLuc counter 5.4µM (no result: SMN2 splice enh)
CS(=O)(=O)c1ccc(C(=O)OCC(=O)Nc2cccc(S(=O)(=O)N3CCCC3)c2)cc1	none (no result: SMN2 splice enh)
COc1ccc(S(=O)(=O)N2CCCC(C(=O)Nc3cccnc3)C2)cc1Cl (stereo not given)	ELG1 repair inh 23µM
CC1=Nc2ccc3ccccc3c2C1(C)C	none
Cc1cc(Cl)ccc1OC(C)C(=O)OCC(=O)Nc1ccc2[nH]c(=O)[nH]c2c1 (stereo not given)	none (no result: SMN2 splice enh)
Cc1cc(C(=O)N/N=C/C(Cl)=C/c2ccccc2)c(C)o1	FLuc counter 9.5µM (no result: SMN2 splice enh)
COc1ccc(N2CCN(C(=O)CS(=O)Cc3nc(-c4ccc(OC)c(OC)c4)oc3C)CC2)cc1 (stereo not given)	none (no result: SMN2 splice enh)
CCOC(=O)c1ccc(-n2c(CCC(=O)O)ccc2-c2ccccc2)cc1O	FLuc counter inconclusive (no result: ELG1 genotox, ELG1 repair inh, Rab9 prom act, NPC1 prom act)
CCn1cc(C(=O)NCc2ccccc2)c(=O)c2cc(F)c(N3CCN(C(=O)c4ccco4)CC3)cc21	ELG1 repair inh 16µM
CC(/C=N\NC(=O)c1ccc(C)nc1)=C\c1ccccc1	FLuc counter 8.5µM
COc1ccccc1NC(=O)COc1ccccc1C(=O)c1cnn(-c2ccccc2)c1	ELG1 genotox inconclusive, FLuc counter 11µM, SMN2 splice enh inconclusive
Cc1oc(S(=O)(=O)N(C)C)cc1C(=O)Nc1ccc(F)cc1	none (no result: SMN2 splice enh)
COc1cc(CCN2C(=O)c3cccc4cccc(c34)C2=O)c(S(=O)(=O)N2CCCCCC2)cc1OC	ELG1 repair inh inconclusive, FLuc counter inconclusive
Cc1cccc(OCCn2ccnc2)c1	none (no result: SMN2 splice enh)
O=C(NN=C1C2CC3CC(C2)CC1C3)c1ccncc1	none
CCOc1cc(C2NC(=O)CCC2[N+](=O)[O-])cc(Br)c1OC (stereo not given)	none (no result: SMN2 splice enh)
O=C(Nc1cccc(NC(=O)c2cccs2)c1)c1ccc2c(c1)OCO2	ELG1 repair inh inconclusive, FLuc counter 15µM
CCc1ccc(Nc2nnc(SCC(=O)NCCN3C(=O)CSC3=O)s2)cc1	ELG1 genotox inconclusive, ELG1 repair inh inconclusive, Rab9 prom act inconclusive, FLuc counter 1.9µM, SMN2 splice enh 11µM
COc1cc(Cl)ccc1OCc1cc(C(=O)N2C[C@H]3CC[C@H]2C3)no1	ELG1 genotox 8.2µM, ELG1 repair inh inconclusive, Rab9 prom act 1.4µM, NPC1 prom act 3.5µM, FLuc counter 8.5µM (no result: SMN2 splice enh)
COc1cc(N/N=C/c2ccccc2O)ncn1	ELG1 genotox 23µM, ELG1 repair inh inconclusive, Rab9 prom act inconclusive, NPC1 prom act inconclusive, FLuc counter 15µM, SMN2 splice enh inconclusive
COCCn1c(C)cc(C(=O)COC(=O)Cc2n[nH]c(=O)c3ccccc23)c1C	ELG1 repair inh inconclusive, Rab9 prom act inconclusive, FLuc counter 24µM (no result: SMN2 splice enh)
CCN(CC)CCN(Cc1cc2cc3c(cc2[nH]c1=O)OCO3)C(=S)NC	none (no result: SMN2 splice enh)
CCc1ccc(NC(=O)COc2ccc(F)cc2C(=O)c2cnn(-c3ccccc3)c2)cc1	ELG1 repair inh inconclusive, Rab9 prom act inconclusive, FLuc counter 11µM (no result: SMN2 splice enh)
CCOC(=O)C1CCN(C(=O)Cn2nc(C)n3c(cc4sccc43)c2=O)CC1	none (no result: ELG1 genotox, ELG1 repair inh, Rab9 prom act, NPC1 prom act)
